Laboratory results published in PubChem BioAssay (NCI).
Values joined by “and” are separate entries in the source; they are usually repeats but may differ in a detail not shown here. Identical values can stand only once. Compounds without any hit were thinned out: in the full panel of roughly 83,000, 20% have a hit.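 The endpoint reported here, percent growth, reads 100 for growth as untreated, 0 for no net growth and -100 for all cells dead.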 Active and inactive are the calls of the source. How the source made its calls: active means growth percent below 10; inactive means the rest.

Tests used:
Experiment in all cases: NCI-60 one-dose screen, 48 h (100 = growth as untreated, 0 = no growth, -100 = all killed)
Conditions in all cases: 10 µM unless noted
NCI-H23 lung = system: NCI-H23 lung
NCI-H226 lung = system: NCI-H226 lung
NCI-H322M lung = system: NCI-H322M lung
HOP-62 NSCLC = system: HOP-62 NSCLC
NCI-H460 lung = system: NCI-H460 lung
HOP-92 NSCLC = system: HOP-92 NSCLC
NCI-H522 lung = system: NCI-H522 lung
A549/ATCC NSCLC = system: A549/ATCC NSCLC
786-0 renal = system: 786-0 renal
COLO 205 colon = system: COLO 205 colon
DU-145 prostate = system: DU-145 prostate
K-562 leukemia = system: K-562 leukemia
MALME-3M melanoma = system: MALME-3M melanoma
MDA-MB-231 breast = system: MDA-MB-231 breast
RXF 393 renal = system: RXF 393 renal
SF-268 CNS = system: SF-268 CNS
SF-295 CNS = system: SF-295 CNS
SF-539 CNS = system: SF-539 CNS
UACC-257 melanoma = system: UACC-257 melanoma
M14 melanoma = system: M14 melanoma

Row | Compound | growth (NCI-H23 lung) | growth (NCI-H226 lung) | growth (NCI-H322M lung) | growth (HOP-62 NSCLC) | growth (NCI-H460 lung) | growth (HOP-92 NSCLC) | growth (NCI-H522 lung) | growth (A549/ATCC NSCLC) | growth (786-0 renal) | growth (COLO 205 colon) | growth (DU-145 prostate) | growth (K-562 leukemia) | growth (MALME-3M melanoma) | growth (MDA-MB-231 breast) | growth (RXF 393 renal) | growth (SF-268 CNS) | growth (SF-295 CNS) | growth (SF-539 CNS) | growth (UACC-257 melanoma) | growth (M14 melanoma)
1 | COc1cc(C(=O)c2ccccc2C(=O)O)c(OC)c2c1CCCC2 | 98.2% (inactive) and 94.4% (inactive) | 108% (inactive) | 108% (inactive) and 101% (inactive) | 106% (inactive) | 103% (inactive) and 107% (inactive) | 95.8% (inactive) | 106% (inactive) and 145% (inactive) | 97.5% (inactive) and 101% (inactive) | 94.2% (inactive) and 97.6% (inactive) | 114% (inactive) and 108% (inactive) | 99% (inactive) and 106% (inactive) | 85.7% (inactive) and 84.7% (inactive) | 90.5% (inactive) and 97.3% (inactive) | 87.8% (inactive) and 101% (inactive) | 107% (inactive) and 100% (inactive) | 92.5% (inactive) and 101% (inactive) | 97% (inactive) and 102% (inactive) | 97.3% (inactive) and 103% (inactive) | 95.9% (inactive) and 99.5% (inactive) | 94.4% (inactive) and 97.6% (inactive)
2 | CCOC(=O)n1cc(-c2nonc2-c2cn(C)c3ccc(OC)cc23)c2cc(F)ccc21 | 76.1% (inactive) | 78.3% (inactive) | 67.4% (inactive) | 72.6% (inactive) | 80.6% (inactive) | 71.4% (inactive) | 74.4% (inactive) | 56.5% (inactive) | 93.9% (inactive) | 90.9% (inactive) | 92.7% (inactive) | 67.7% (inactive) | 81.9% (inactive) | 71.4% (inactive) | 89.6% (inactive) | 83.1% (inactive) | 60.8% (inactive) | 86.1% (inactive) | 74.5% (inactive) | 83.9% (inactive)
3 | O=C(NCc1cccnc1)/C(=C\c1ccc(Br)cc1)S(=O)(=O)c1ccccc1 | -43.7% (active) | 7.52% (active) | 1.87% (active) | -34.1% (active) | -30.5% (active) | -2.35% (active) |  | -3.53% (active) | -67.7% (active) | -84.2% (active) | -86.8% (active) | 29.7% (inactive) | -20.5% (active) | -65.7% (active) | -88% (active) | -30.9% (active) | 13.9% (inactive) | -59% (active) | -20.5% (active) | -41.1% (active)
4 | CC(C)(C)CC(N)=O | 100% (inactive) | 95.6% (inactive) | 108% (inactive) | 89.4% (inactive) | 103% (inactive) | 104% (inactive) | 111% (inactive) | 97.6% (inactive) | 101% (inactive) | 109% (inactive) | 111% (inactive) | 116% (inactive) | 102% (inactive) |  | 103% (inactive) | 105% (inactive) | 92.5% (inactive) | 95.3% (inactive) | 95% (inactive) | 92% (inactive)
5 | COc1ccc(Nc2ncnc3ccc(-c4cncc(NS(C)(=O)=O)c4)cc23)cc1Cl | 35.4% (inactive) | 56% (inactive) | 54.6% (inactive) | 39.2% (inactive) | 75.9% (inactive) | -7.88% (active) | 9.61% (active) | 64.5% (inactive) | 58.3% (inactive) | 30.2% (inactive) | 46.9% (inactive) | 28.1% (inactive) | 36.2% (inactive) | 21.6% (inactive) | 26.8% (inactive) | 24.9% (inactive) | 55.8% (inactive) | 18.9% (inactive) | 37% (inactive) | 51.5% (inactive)
6 | COc1ccc(C(=O)N/N=C/c2ccc(O)cc2O)cc1Nc1ccnc(C(F)(F)F)c1 | 32.1% (inactive) | 45% (inactive) | 30.9% (inactive) | 11.8% (inactive) | 24.7% (inactive) | 51.8% (inactive) | 36.2% (inactive) | 53.3% (inactive) | 3.75% (active) | 37.1% (inactive) | 48.1% (inactive) | 26.6% (inactive) | 9.52% (active) | 51.6% (inactive) | 49% (inactive) | 49.9% (inactive) | 22.7% (inactive) | 10.3% (inactive) | 33.1% (inactive) | 2.43% (active)
7 | CCCCCCCCN(CCCCCCCC)CC(O)c1cc(Cl)ccc1OC (stereo unspecified) | 56% (inactive) | 62% (inactive) | 94.7% (inactive) | 80.8% (inactive) | 62.6% (inactive) | 66% (inactive) | 68% (inactive) | 83.9% (inactive) | 72.7% (inactive) | 55.5% (inactive) | 81.8% (inactive) | 50.1% (inactive) | 99.5% (inactive) | 51.6% (inactive) | 51.9% (inactive) | 84.4% (inactive) | 76.9% (inactive) | 77.8% (inactive) | 90.4% (inactive) | 84.9% (inactive)
8 | Cn1cc(-c2nonc2-c2cn(C)c3ccc(Br)cc23)c2ccccc21 | 56.4% (inactive) | 71.3% (inactive) | 64% (inactive) | 25.8% (inactive) | 12.9% (inactive) | 44.4% (inactive) | 8.18% (active) | 40.1% (inactive) | 33.3% (inactive) | 29.6% (inactive) | 53% (inactive) | 13.3% (inactive) | 30.2% (inactive) | 45.5% (inactive) | 42.4% (inactive) | 37.3% (inactive) | 16.4% (inactive) | -0.366% (active) | 49.5% (inactive) | 17.7% (inactive)
9 | O=C1/C(=C/c2ccccc2)CN(C(=O)C(Cl)Cl)C/C1=C\c1ccccc1 | -56.5% (active) | 95.6% (inactive) | 37.4% (inactive) | 75.2% (inactive) | -29.7% (active) | 41.8% (inactive) | -0.507% (active) | 20.8% (inactive) | -15.8% (active) | -1.12% (active) | -14.3% (active) | 2.57% (active) | -38.5% (active) | -3.43% (active) | -35.2% (active) | 35.7% (inactive) | -1.45% (active) | -14.9% (active) | 25% (inactive) | -27.6% (active)
10 | COc1ccc(C(=O)c2ccc(OC)c(OC)c2OC)cc1 | 41.1% (inactive) and 40.7% (inactive) | 62.8% (inactive) and 53.2% (inactive) | 59% (inactive) | 41.7% (inactive) and 25.5% (inactive) | 20.1% (inactive) and 5.6% (active) | 59.6% (inactive) and 41.5% (inactive) | 11.2% (inactive) and 12.1% (inactive) | 47% (inactive) and 41.3% (inactive) | 74% (inactive) and 46.1% (inactive) | 3.87% (active) and -14.7% (active) | 25.9% (inactive) and 6.1% (active) | 29.3% (inactive) and 14.6% (inactive) | 51.5% (inactive) and 23.2% (inactive) | 59.2% (inactive) and 48.2% (inactive) | 9.82% (active) and 15.4% (inactive) | 49.3% (inactive) and 42.7% (inactive) | 13.2% (inactive) and -15.2% (active) | 9.19% (active) and -30.5% (active) | 48.6% (inactive) and 61% (inactive) | 24.5% (inactive) and 16.9% (inactive)
11 | Clc1ccc(CNc2ccc3nc(CCC4CCCCC4)[nH]c3c2)cc1 | 66.4% (inactive) | 71.4% (inactive) | 87.9% (inactive) | 79% (inactive) | 60.6% (inactive) | 28.8% (inactive) |  | 59.8% (inactive) | 58.9% (inactive) | -63.3% (active) | 83.5% (inactive) | 6.84% (active) | 31.4% (inactive) | 62.8% (inactive) | 52% (inactive) | 79% (inactive) | 73.4% (inactive) | 69.6% (inactive) | 71.4% (inactive) | 45% (inactive)
12 | O=C1CCCCN1CCCCC#Cc1cccc(C#Cc2cccnc2)c1 | 88.5% (inactive) | 78.1% (inactive) | 180% (inactive) | 114% (inactive) and 98.7% (inactive) | 73% (inactive) | 31.9% (inactive) | 75.7% (inactive) | 81% (inactive) | 116% (inactive) and 89.9% (inactive) | 83.5% (inactive) | 109% (inactive) | 26.9% (inactive) | 249% (inactive) | 65.3% (inactive) |  | 83.2% (inactive) | 79.9% (inactive) | 91.8% (inactive) | 84.4% (inactive) | 105% (inactive)
13 | COc1nc2ccc(C)cc2cc1/C=[N+](\[O-])c1ccccc1 | 93.8% (inactive) | 73.6% (inactive) | 85.1% (inactive) | 81.7% (inactive) | 98.9% (inactive) | 72.5% (inactive) | 84.6% (inactive) | 92.4% (inactive) | 103% (inactive) | 96% (inactive) | 95.5% (inactive) | 33.6% (inactive) | 94% (inactive) | 78% (inactive) | 101% (inactive) | 86.2% (inactive) | 90.3% (inactive) | 89.8% (inactive) | 95.7% (inactive) | 86.8% (inactive)
14 | Cc1cc2nc(C(Cl)Cl)nc(-c3ccc(Cl)cc3)n2n1 | -19.9% (active) | 67% (inactive) | -32.5% (active) | -8.28% (active) | -49.4% (active) | 16.1% (inactive) | 3.6% (active) | 0.301% (active) | 45% (inactive) | -37.2% (active) | -3.35% (active) | 12.2% (inactive) | -16.5% (active) | -2.03% (active) | -74.4% (active) | 7.03% (active) | 2.71% (active) | 3.16% (active) | 30.9% (inactive) | -20.3% (active)
